Most compounds without a hit are left out; they make up all but 3.3% or so of the library.
AmpC inh detg: AmpC beta-lactamase inhibition with detergent present | P00811 | AmpC hydrolysis of nitrocefin, absorbance 480 nm, 0.01% Triton | Potency, µM (doses to about 114 µM), for the others: at the highest dose activity change, negative = inhibition, hits mostly inhibitors | actives 0.041% (n = 370,000) | AID 485294;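 note: 0% = no-compound wells and -100% = no-enzyme wells; nearly all actives have a fitted effect of over 25% in size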
Target sequence (P00811 whole entry, looked up): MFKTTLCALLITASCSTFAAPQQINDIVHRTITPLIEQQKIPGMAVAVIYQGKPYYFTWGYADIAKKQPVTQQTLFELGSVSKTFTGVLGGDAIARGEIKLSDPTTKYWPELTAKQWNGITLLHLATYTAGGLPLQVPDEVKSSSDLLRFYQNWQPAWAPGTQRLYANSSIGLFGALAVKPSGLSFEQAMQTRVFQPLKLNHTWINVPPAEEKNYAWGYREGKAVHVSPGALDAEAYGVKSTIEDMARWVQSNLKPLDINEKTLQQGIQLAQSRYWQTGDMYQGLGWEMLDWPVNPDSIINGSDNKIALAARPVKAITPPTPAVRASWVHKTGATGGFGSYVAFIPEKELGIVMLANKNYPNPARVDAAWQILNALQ
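AmpC (5.3 nM in the dispensed reagent) in 20 mM phosphate pH 7.0 with 0.01% (detergent screen) or 0.0001% Triton X-100 was preincubated with compounds for 15 min at room temperature. Nitrocefin was then added from an 800 uM solution, and hydrolysis was followed at 480 nm.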
AmpC no deterg: blocks E. coli AmpC beta-lactamase in detergent-free assay | P00811 | AmpC nitrocefin hydrolysis, absorbance 480 nm, 0.0001% Triton | Potency, µM (top dose mostly 57.1 µM), for the others: top-dose activity change, negative = inhibition, most hits filed as inhibitors | actives 0.52% (n = 330,000) | AID 485341;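 note: plate controls were no compound for no effect and no enzyme for full effect; nearly all actives have a fitted effect of over 20% in size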
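AmpC (5.3 nM in the dispensed reagent) in 20 mM phosphate pH 7.0 with 0.01% (detergent screen) or 0.0001% Triton X-100 was preincubated with compounds for 15 min at room temperature. Nitrocefin was then added from an 800 uM solution, and hydrolysis was followed at 480 nm.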
Sm TGR block: blocks Schistosoma mansoni thioredoxin glutathione reductase; Potency, µM (doses to about 114 µM), for the others: at the highest dose activity change, negative = inhibition, most hits filed as inhibitors; AID 485364; actives 3% (n = 360,000); purified TGR, DTNB reduction, TNB absorbance 405 nm; note: nearly all actives have a fitted effect of over 60% in size
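First, TGR (20 nM dispensed) and NADPH were mixed with compound. Second, a 15 min room-temperature incubation followed. Third, further NADPH and then DTNB were added to start the reaction. Finally, TNB absorbance was monitored kinetically.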
Active calls of the source: *; ! = not active in a repeat. Calls come from the whole dose curve; as a rule, active = well fitted curve in the direction sought with a large enough effect; inconclusive = small, poorly fitted or top-dose-only effect, or another doubt; inactive = no such curve, though single readings can be large; an effect the other way counts as inactive or inconclusive. Unless noted, % is set by controls: 0 for no effect and ±100 for the full control effect; potency is the fitted concentration of half-maximal effect.

What do the screens show for `COC(=O)C1=C(O)/C(=C\c2ccc(CNC(=O)C(=O)Nc3ccc(C)c(C)c3)o2)N=C1C`?
AmpC inh detg: inconclusive; AmpC no deterg: -18%; Sm TGR block: 32µM*

What do the screens show for `O=C(NCCc1ccc(Cl)cc1)c1ccc(CS(=O)Cc2ccccc2Cl)o1` (stereo not drawn)?
AmpC inh detg: -1%; AmpC no deterg: 115%; Sm TGR block: 32µM*!

How did CCn1c(CNC(=O)c2ccc(OC)cc2)nnc1SCC(=O)Nc1ccc(C)cc1 do in these assays?
AmpC inh detg: 1%; Sm TGR block: 4%

What do the screens show for `COc1ccccc1N1CCN(C(=O)c2c(C)oc3ncn(CC(C)C)c(=O)c23)CC1`?
AmpC inh detg: 18%; Sm TGR block: 2%

Results for O=C(NCC(c1ccc2c(c1)OCO2)N1CCN(c2ccccc2F)CC1)c1ccccc1F (stereo not drawn) ?
AmpC inh detg: 8%; Sm TGR block: 17%

How did COc1ccccc1/C=C/c1nc(C#N)c(N2CCCCCC2)o1 do in these assays?
AmpC inh detg: 15%; Sm TGR block: 10%

Results for Cc1ccc(-c2noc(-c3nnn(CC(=O)Nc4cccc(C(F)(F)F)c4)c3N)n2)cc1 ?
AmpC inh detg: 3%; Sm TGR block: 18%

Results for CS(=O)(=O)Nc1ccc(C2=NN(S(=O)(=O)c3ccc(F)cc3)C(c3ccco3)C2)cc1 (stereo not drawn) ?
AmpC inh detg: 4%; AmpC no deterg: -42%; Sm TGR block: 14µM*

How did COC(=O)C1(Cc2cc(-c3ccc(Cl)cc3)no2)CCN(C(=O)OC(C)(C)C)CC1 do in these assays?
AmpC inh detg: -13%; AmpC no deterg: 124%; Sm TGR block: 15%

Results for COc1ccc(N2CC(NC(=O)C(=O)c3c[nH]c4ccccc34)CC2=O)cc1 (stereo not drawn) ?
AmpC inh detg: 3%; Sm TGR block: 0%

What do the screens show for `COc1ccccc1/C=C/c1nc(C#N)c(N2CCN(c3ccccc3)CC2)o1`?
AmpC inh detg: 1%; Sm TGR block: 1%

How did CN1CCO/C1=C(\C(Cl)=C(Cl)Cl)[N+](=O)[O-] do in these assays?
AmpC inh detg: 2%; AmpC no deterg: -8%; Sm TGR block: 32µM*

What do the screens show for `Cc1cc(C)cc(NC(=O)c2ccc(Cn3nc(C)c(Cl)c3C)o2)c1`?
AmpC inh detg: -11%; AmpC no deterg: 43%; Sm TGR block: inconclusive

What do the screens show for `O=C(CCSCc1ccccc1Cl)NCc1cccs1`?
AmpC inh detg: inconclusive; AmpC no deterg: -23%; Sm TGR block: -3%

Results for Cc1cc(N2CCCC2)ccc1/C=C1\NC(=S)N(C)C1=O ?
AmpC inh detg: -5%; AmpC no deterg: -8%; Sm TGR block: -14%

What do the screens show for `CC1=C(C(=O)Nc2ccc(C)cc2C)C(c2ccc(O)cc2)n2nnnc2N1` (stereo not drawn)?
AmpC inh detg: 2%; Sm TGR block: -2%

Results for Cc1ccc(C2C(C#N)=C(N)Oc3cc4c(cc32)OCO4)cc1 (stereo not drawn) ?
AmpC inh detg: -1%; AmpC no deterg: -31%; Sm TGR block: -28%

How did Cc1onc(-c2ccccc2)c1C(=O)Nc1ccncc1 do in these assays?
AmpC inh detg: inconclusive; AmpC no deterg: -12%; Sm TGR block: 5%

Results for Cc1ccc(NS(=O)(=O)c2ccc3c(c2)[C@H]2C=CC[C@H]2[C@@H](c2ccc(F)cc2)N3)cc1C ?
AmpC inh detg: 5%; Sm TGR block: inconclusive

Results for Cc1cc(N2CCCCC2)ccc1C=C1C(=O)N(C)C(=S)N(C)C1=O ?
AmpC inh detg: -2%; AmpC no deterg: -28%; Sm TGR block: 7.1µM*

How did O=S(=O)(c1ccccc1)c1nc(-c2ccccc2)oc1N1CCCCC1 do in these assays?
AmpC inh detg: 4%; AmpC no deterg: -21%; Sm TGR block: 22µM*

What do the screens show for `c1ccc(CSc2nnc(C3CCNCC3)o2)cc1`?
AmpC inh detg: 13%; Sm TGR block: 2%

What do the screens show for `O=[N+]([O-])c1cccc(NC(=S)N2CCN(S(=O)(=O)c3ccccc3)CC2)c1`?
AmpC inh detg: 5%; AmpC no deterg: 22µM*; Sm TGR block: 1%

Results for CC1=C(C#N)C(c2ccc(O)cc2)C2=C(CCCC2=O)N1 (stereo not drawn) ?
AmpC inh detg: 0%; AmpC no deterg: -12%; Sm TGR block: 0%
